Assay outcomes deposited in PubChem by Broad Institute.
The entries come from a sample that favours hits as a whole.
Tg IFNy HTS: blocks Toxoplasma gondii growth in the presence of IFN-gamma. activity change, negative = inhibition, % (no concentration beside the values). Toxoplasma gondii growth in IFN-gamma-treated host cells; hits give low values. 69,000 compounds, 3.8% hits; in the data active = activity change below about -70%, passing the limit was not always enough;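 note: host cells are HeLa cells infected with Toxoplasma gondii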
The depositor's hits bear a star; i = inactive; ! = repeats disagree.

SMILES	Tg IFNy HTS
CCc1nc(OCC(=O)Nc2cc(Cl)ccc2Cl)c2ccccc2n1	-38.5
CN(C)Cc1noc2c1CN(Cc1nccn1C)CC2	-75.0*
CN(C)C(=O)N1CC[C@@H]2[C@@H]1CCC(=O)N2CC1CC1	92.6
Cc1noc(C)c1-c1nc(CC(C)C)nn1-c1cccc2cccnc12	7.5
CC(C(=O)NCCc1cnc[nH]1)N1C(=O)c2cccc3cccc1c23 (centres undefined)	11.6
CCCCN(C)C(=O)c1nc(-c2cccc(F)c2)n2c1CCCCC2	-17.0
CS(=O)(=O)N1CCCc2ccc(NC(=O)Cc3cccc4cccnc34)cc21	-3.8
COC(=O)c1cc(C)nc2c1c(=O)nc(SCc1nc(-c3cccc(C)c3)oc1C)n2C1CC1	i
CS(=O)(=O)Nc1ccc2oc3ccccc3c(=O)c2c1	-92.1*
CC(=O)N1CCC(Cn2ccnc2-c2cc3ccccc3s2)CC1	-46.7
CN(C)S(=O)(=O)N1Cc2cncn2CC(COCC2CCC2)C1 (centres undefined)	2.0
COCC1CN(C(=O)c2cc(C)on2)Cc2ncn(CC3CC3)c21 (centres undefined)	4.7
Cc1ccc2[nH]c(=O)c(Cc3ccccc3)c(O)c2c1	9.6
Cc1nc(C(F)(F)F)ccc1C(=O)Sc1ccc(F)cc1	-1.1
Cc1ccc(-c2nc(C(=O)NCCN3CCOCC3)c3n2CCCCC3)cc1	13.1
CCc1nc(N2[C@H](C#N)[C@@H](c3ccccc3-c3ccc(F)cc3)[C@@H]2CO)sc1C	-36.5
Cc1cc(C)cc(S(=O)(=O)Nc2ccc3c(c2)CCC(=O)N3CC(C)C)c1	-39.5
CN(C)CCNC(=O)c1cc(-c2ccn(-c3ccccc3)n2)n2ccccc12	-106.0*
CCN(CC)S(=O)(=O)c1ccc2c(c1)N(Cc1nc(-c3ccccc3)oc1C)C(=O)CS2	-79.5*
COCC(=O)N1CC2(CN(Cc3ccc(Cl)cc3)C2)c2c([nH]c3cc(OC)ccc23)[C@@H]1CO	-33.8
CC(C)OC(=O)c1ccc(NC(=O)c2cncc(Br)c2)cc1	39.9
O=C(NCCN1CCC(O)(c2ccc(F)cc2)CC1)c1c(F)cccc1F	13.3
Cc1[nH]ncc1C(=O)N1CC[C@@H](c2ccc(F)cc2)[C@H](O)C1	-2.2
COc1ccc(C(=O)N2CC[C@@H](c3ccc4ccccc4c3)[C@H](O)C2)o1	5.8
Cc1cc(-c2ccc(-c3ccn[nH]3)cc2)cnc1-n1cnnc1	-77.2*
SMILES	Tg IFNy HTS
Nc1nc(Nc2ccccc2)nc2c1ncn2C1OC(CO)C(O)C1O (centres undefined)	17.4
Cc1ccc2c(c1)NC1(CCN(S(=O)(=O)c3ccc(Cl)c(Cl)c3)CC1)c1cccn1-2	34.8
CCC(CC)C(=O)Nc1c[nH]c(=O)[nH]c1=O	-6.8
CCOC(=O)C1CCCN(C(=O)OC(C)(C)C)C1 (centres undefined)	-11.0
O=C(c1ccccc1Br)N1CCc2c([nH]c3ccccc23)C1c1ccc(F)cc1 (centres undefined)	46.8
CCCCOc1ccc(C(=O)NCCc2csc(-c3cccc(F)c3)n2)cc1	-81.3*
Cc1ccc(Nc2nc(C(=O)NCCC(C)C)nc3ccccc23)cc1	-87.2*
CCc1c(-c2nc(CCN(C)C(=O)c3cccn3C)no2)[nH]c2ccc(C)cc12	-91.0*
CCOCC1CCC2C1OCCN2Cc1cccs1 (centres undefined)	3.5
COc1ccc(NC(=O)c2cnn3ccccc23)c(NC(=O)C(C)C)c1	6.3
O=CNC1CCCc2c1[nH]c1ccc(Cl)cc21 (centres undefined)	-81.1*
O=C(Cn1ncc2c(N3CCOCC3)ncnc21)NCc1ccc(C(F)(F)F)cc1	-35.0
COc1ccc(-c2cc(-c3ccc(OC)cc3)nc(-c3ccc(C)o3)c2)cc1	36.9
CC(C)CC#Cc1ccc([C@@H]2[C@@H](CO)N3C(=O)CN(C(=O)c4cccc(F)c4)C[C@H]23)cc1	-48.8
COc1ccc(C2c3nc[nH]c3CCN2C(=O)c2cc3c(C)cc(C)cc3[nH]2)cc1 (centres undefined)	33.3
CC(C)c1cc(-c2ccc(F)c3ccccc23)nc(N)n1	-5.2
Cc1cc(NC(=O)NC(=O)c2csnn2)no1	-3.8
NC(N)=NC(=O)c1nc(Cl)c(N2CCCCCC2)nc1N	17.2
Cc1cnc(N2CCC3(CC2)CN(c2cnn(C)c2)C(=O)CO3)nc1	-3.0
CCOc1cccc(CC(=O)N2CCc3c([nH]c4ccccc34)C2c2ccc(Cl)cc2)c1OCC (centres undefined)	-29.4
O=C(NCCc1nc(-c2ccccc2)cs1)c1ccc(-n2cnnc2)cc1	-0.8
Cc1cccc(CN2CCN(Cc3cnc(-c4ccccn4)nc3)CC2)c1	2.4
Fc1cccc(-c2ccc(C3[C@H]4CNC[C@@H]3N4Cc3ccccn3)cc2)c1 (some centres undefined)	-67.9
